# Assay results from the OligoGym collection.
# Key:
# Experiment in all cases: pooled miR-30 sensor sort-seq; sequence = guide strand
# Conditions in all cases: shRNA
# CD180 = target: CD180
# CD27 = target: CD27
# CD1E = target: CD1E
# Also: reference of the scale not given here.
sequence,measurement,setting,value
TTGGTCTTCGTGATAGTCCCAT,sensor-assay potency score (higher = more potent),CD180,0.105
TGGAAGAGGATCACACTCGGTG,sensor-assay potency score (higher = more potent),CD27,-0.658
TAGGTAGCGATTGAGCACTTTA,sensor-assay potency score (higher = more potent),CD1E,-0.754
AAAACAAGGAACATTCCAGAGA,sensor-assay potency score (higher = more potent),CD27,-0.821
TTCCTTAATATCTAGGTAGCGA,sensor-assay potency score (higher = more potent),CD1E,-0.491
TTAACCGTGAGTCAACTACAAC,sensor-assay potency score (higher = more potent),CD1E,-1.49
